# Results reported in article PMC7862700, “An all-to-all approach to the identification of sequence-specific readers for epigenetic DNA modifications on cytosine”.
# Columns and labels:
# Assay in all cases: DAPPL (digital affinity profiling via proximity ligation, sequencing); 10 mM Tris-HCl pH 7.5, 50 mM NaCl, 1 mM DTT, 4% glycerol, room temperature, 30 min; GST-TFs on glutathione beads, 16-mer random dsDNA library, 0.1% formaldehyde crosslink after washing; high values mean tight binding
# [1] = biological target: T1, FLI1 (Homo sapiens, UniProt Q01543 1-452); conditions: protein: recombinant; tags: N-terminal GST; dsDNA, one strand shown
# T1 sequence: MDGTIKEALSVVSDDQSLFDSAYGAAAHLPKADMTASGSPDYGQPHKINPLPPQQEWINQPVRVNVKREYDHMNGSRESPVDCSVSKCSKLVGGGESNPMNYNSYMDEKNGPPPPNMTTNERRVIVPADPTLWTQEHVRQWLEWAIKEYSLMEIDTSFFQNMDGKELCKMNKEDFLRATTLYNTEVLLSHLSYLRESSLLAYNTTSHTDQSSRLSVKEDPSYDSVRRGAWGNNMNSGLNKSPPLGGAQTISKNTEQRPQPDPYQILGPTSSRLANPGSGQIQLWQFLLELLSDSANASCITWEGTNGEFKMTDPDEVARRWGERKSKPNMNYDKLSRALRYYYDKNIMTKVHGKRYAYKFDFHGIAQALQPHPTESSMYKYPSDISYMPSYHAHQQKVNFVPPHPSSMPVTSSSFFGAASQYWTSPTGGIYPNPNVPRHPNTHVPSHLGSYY
# Method in brief: (§1)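 Binding signal is each hexamer's read frequency for a factor divided by its frequency in the tag-only sample. The factors were GST-fused human transcription factors from yeast, captured on glutathione beads, DNA-barcoded and pooled with that sample. Pools were incubated with 200 nmole of a random double-stranded 16-mer DNA library in Tris/NaCl/DTT/glycerol buffer at room temperature for 30 min, then washed, crosslinked with 0.1% formaldehyde, proximity-ligated with BsaI/T4 ligase (1 h, 37 °C), PCR-amplified and sequenced on an Illumina NextSeq500.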
# [2] = biological target: T2, ELK1 (Homo sapiens, UniProt P19419 1-428); conditions: protein: recombinant; tags: N-terminal GST; dsDNA, one strand shown
# T2 sequence: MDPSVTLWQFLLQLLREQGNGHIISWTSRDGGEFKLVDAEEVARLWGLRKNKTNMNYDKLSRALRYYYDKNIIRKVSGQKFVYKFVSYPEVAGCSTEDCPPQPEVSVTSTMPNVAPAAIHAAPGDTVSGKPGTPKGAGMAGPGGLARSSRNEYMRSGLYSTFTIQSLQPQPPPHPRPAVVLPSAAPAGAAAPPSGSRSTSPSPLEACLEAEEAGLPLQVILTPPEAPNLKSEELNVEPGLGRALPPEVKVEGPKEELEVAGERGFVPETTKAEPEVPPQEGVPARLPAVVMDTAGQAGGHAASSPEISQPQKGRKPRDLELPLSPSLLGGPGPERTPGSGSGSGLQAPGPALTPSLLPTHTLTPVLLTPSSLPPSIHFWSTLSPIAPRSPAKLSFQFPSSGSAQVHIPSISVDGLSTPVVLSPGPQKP
# Method in brief: as §1
# [3] = biological target: T3, GABPA (Homo sapiens, UniProt Q06546 1-454); conditions: protein: recombinant; tags: N-terminal GST; dsDNA, one strand shown
# T3 sequence: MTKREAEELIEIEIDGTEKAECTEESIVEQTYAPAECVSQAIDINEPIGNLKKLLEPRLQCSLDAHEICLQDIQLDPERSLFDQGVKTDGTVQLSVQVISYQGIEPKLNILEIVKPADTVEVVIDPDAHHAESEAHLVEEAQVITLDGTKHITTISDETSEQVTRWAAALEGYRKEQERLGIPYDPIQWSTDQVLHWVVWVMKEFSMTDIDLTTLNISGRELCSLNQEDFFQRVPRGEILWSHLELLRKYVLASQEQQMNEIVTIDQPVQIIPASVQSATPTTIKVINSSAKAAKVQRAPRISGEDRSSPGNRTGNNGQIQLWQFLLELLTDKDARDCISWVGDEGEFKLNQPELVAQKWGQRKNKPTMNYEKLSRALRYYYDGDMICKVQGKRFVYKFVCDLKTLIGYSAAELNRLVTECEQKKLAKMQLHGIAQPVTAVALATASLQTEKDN
# Method in brief: as §1
# [4] = biological target: T4, ERG (Homo sapiens, UniProt P11308 1-479); conditions: protein: recombinant; tags: N-terminal GST; dsDNA, one strand shown
# T4 sequence: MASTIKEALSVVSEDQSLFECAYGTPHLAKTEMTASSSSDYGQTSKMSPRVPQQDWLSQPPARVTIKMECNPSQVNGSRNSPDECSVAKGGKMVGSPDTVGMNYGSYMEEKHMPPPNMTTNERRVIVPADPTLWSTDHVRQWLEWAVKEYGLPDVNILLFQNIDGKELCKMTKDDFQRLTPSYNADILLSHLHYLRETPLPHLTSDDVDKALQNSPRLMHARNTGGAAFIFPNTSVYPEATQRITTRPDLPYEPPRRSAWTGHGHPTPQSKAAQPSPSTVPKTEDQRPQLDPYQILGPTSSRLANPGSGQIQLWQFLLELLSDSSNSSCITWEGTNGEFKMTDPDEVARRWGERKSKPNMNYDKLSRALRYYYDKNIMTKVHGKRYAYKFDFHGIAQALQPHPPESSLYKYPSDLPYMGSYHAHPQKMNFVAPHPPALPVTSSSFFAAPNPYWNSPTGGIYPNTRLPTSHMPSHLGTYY
# Method in brief: as §1
# [5] = biological target: ELF1 (Homo sapiens, UniProt P32519 1-619); conditions: protein: recombinant; tags: N-terminal GST; dsDNA, one strand shown
# Method in brief: as §1
# [6] = biological target: T5, EHF (Homo sapiens, UniProt Q9NZC4 1-300); conditions: protein: recombinant; tags: N-terminal GST; dsDNA, one strand shown
# T5 sequence: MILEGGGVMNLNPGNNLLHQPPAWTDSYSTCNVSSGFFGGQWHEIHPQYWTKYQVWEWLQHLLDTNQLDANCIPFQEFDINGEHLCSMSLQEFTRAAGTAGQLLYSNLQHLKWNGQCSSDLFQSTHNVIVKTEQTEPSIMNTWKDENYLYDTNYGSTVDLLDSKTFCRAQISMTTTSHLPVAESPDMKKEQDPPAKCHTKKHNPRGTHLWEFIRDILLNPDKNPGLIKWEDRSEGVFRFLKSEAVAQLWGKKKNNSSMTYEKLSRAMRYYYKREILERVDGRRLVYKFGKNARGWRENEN
# Method in brief: as §1
# [7] = biological target: SPI1 (Homo sapiens, UniProt P17947 1-270); conditions: protein: recombinant; tags: N-terminal GST; dsDNA, one strand shown
# Method in brief: as §1
# [8] = biological target: SPIB (Homo sapiens, UniProt Q01892 1-262); conditions: protein: recombinant; tags: N-terminal GST; dsDNA, one strand shown
# Method in brief: as §1
# [9] = biological target: T6, ELK3 (Homo sapiens, UniProt P41970 1-407); conditions: protein: recombinant; tags: N-terminal GST; dsDNA, one strand shown
# T6 sequence: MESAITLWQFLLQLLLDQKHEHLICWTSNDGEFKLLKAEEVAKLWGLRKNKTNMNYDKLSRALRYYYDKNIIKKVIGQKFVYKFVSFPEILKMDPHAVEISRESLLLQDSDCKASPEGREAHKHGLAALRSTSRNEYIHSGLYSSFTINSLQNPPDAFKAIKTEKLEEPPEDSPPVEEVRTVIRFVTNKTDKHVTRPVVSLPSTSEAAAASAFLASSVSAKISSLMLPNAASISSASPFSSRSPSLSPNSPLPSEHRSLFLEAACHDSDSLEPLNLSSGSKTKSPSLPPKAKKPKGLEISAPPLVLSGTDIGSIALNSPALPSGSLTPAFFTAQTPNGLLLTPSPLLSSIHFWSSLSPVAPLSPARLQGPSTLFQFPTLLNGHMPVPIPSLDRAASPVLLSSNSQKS
# Method in brief: as §1
# [10] = biological target: T7, FEV (Homo sapiens, UniProt Q99581 1-238); conditions: protein: recombinant; tags: N-terminal GST; dsDNA, one strand shown
# T7 sequence: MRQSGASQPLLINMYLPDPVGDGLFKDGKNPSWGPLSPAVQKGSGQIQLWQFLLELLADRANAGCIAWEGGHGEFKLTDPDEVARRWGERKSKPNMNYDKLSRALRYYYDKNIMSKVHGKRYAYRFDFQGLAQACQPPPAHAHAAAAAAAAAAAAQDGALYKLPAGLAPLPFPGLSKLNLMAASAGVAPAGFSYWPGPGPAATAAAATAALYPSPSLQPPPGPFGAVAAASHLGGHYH
# Method in brief: as §1
# [11] = biological target: ETV5 (Homo sapiens, UniProt P41161 1-510); conditions: protein: recombinant; tags: N-terminal GST; dsDNA, one strand shown
# Method in brief: as §1
# [12] = biological target: HSF1 (Homo sapiens, UniProt Q00613 1-529); conditions: protein: recombinant; tags: N-terminal GST; chain copies: 3; dsDNA, one strand shown
# Method in brief: as §1
# [13] = biological target: T8, SPIC (Homo sapiens, UniProt Q8N5J4 1-248); conditions: protein: recombinant; tags: N-terminal GST; dsDNA, one strand shown
# T8 sequence: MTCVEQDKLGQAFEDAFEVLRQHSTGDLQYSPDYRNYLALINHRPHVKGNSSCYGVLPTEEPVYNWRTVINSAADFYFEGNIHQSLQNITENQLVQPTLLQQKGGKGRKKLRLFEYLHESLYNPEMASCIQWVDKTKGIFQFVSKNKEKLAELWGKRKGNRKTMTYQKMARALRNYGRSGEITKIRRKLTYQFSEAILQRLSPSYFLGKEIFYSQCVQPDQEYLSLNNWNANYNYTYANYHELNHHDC
# Method in brief: as §1
# [14] = biological target: ELF4 (Homo sapiens, UniProt Q99607 1-663); conditions: protein: recombinant; tags: N-terminal GST; dsDNA, one strand shown
# Method in brief: as §1
# [15] = biological target: T9, ELK4 (Homo sapiens, UniProt P28324-2 1-405); conditions: protein: recombinant; tags: N-terminal GST; dsDNA, one strand shown
# T9 sequence: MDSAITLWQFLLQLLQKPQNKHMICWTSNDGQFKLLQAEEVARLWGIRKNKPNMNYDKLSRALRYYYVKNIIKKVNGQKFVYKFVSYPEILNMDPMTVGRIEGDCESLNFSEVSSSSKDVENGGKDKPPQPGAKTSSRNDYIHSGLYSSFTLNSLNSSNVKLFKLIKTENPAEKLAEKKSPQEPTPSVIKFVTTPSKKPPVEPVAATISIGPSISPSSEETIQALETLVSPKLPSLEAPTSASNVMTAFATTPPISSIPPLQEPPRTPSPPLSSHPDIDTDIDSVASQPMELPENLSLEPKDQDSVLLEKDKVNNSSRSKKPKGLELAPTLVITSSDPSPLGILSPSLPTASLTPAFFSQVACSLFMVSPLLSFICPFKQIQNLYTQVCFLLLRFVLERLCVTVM
# Method in brief: as §1
# [16] = biological target: T10, ETV2 (Homo sapiens, UniProt O00321 1-342); conditions: protein: recombinant; tags: N-terminal GST; dsDNA, one strand shown
# T10 sequence: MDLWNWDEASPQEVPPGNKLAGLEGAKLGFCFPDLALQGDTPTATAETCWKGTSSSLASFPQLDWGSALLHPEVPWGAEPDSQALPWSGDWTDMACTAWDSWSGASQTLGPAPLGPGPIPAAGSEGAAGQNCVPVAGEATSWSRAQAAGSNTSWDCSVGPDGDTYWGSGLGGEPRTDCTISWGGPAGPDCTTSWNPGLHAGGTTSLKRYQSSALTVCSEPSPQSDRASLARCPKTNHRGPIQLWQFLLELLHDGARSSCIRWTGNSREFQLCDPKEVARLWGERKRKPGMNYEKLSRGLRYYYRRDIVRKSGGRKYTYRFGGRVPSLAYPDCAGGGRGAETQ
# Method in brief: as §1
# [17] = biological target: T11, ELF3 (Homo sapiens, UniProt P78545 1-371); conditions: protein: recombinant; tags: N-terminal GST; dsDNA, one strand shown
# T11 sequence: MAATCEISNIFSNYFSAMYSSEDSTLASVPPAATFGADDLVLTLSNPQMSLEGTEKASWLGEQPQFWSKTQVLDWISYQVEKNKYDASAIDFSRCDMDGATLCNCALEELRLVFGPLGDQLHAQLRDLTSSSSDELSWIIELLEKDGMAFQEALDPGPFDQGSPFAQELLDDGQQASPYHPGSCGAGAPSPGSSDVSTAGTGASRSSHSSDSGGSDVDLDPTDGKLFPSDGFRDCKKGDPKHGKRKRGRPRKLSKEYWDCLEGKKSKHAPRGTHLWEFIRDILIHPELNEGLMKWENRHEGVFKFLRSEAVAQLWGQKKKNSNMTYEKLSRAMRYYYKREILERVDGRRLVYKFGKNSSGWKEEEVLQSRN
# Method in brief: as §1
# [18] = biological target: CRX (Homo sapiens, UniProt O43186 1-299); conditions: protein: recombinant; tags: N-terminal GST; dsDNA, one strand shown
# Method in brief: as §1
# [19] = biological target: ETV1 (Homo sapiens, UniProt P50549 1-477); conditions: protein: recombinant; tags: N-terminal GST; dsDNA, one strand shown
# Method in brief: as §1
# ETV1, sequence (P50549 whole entry): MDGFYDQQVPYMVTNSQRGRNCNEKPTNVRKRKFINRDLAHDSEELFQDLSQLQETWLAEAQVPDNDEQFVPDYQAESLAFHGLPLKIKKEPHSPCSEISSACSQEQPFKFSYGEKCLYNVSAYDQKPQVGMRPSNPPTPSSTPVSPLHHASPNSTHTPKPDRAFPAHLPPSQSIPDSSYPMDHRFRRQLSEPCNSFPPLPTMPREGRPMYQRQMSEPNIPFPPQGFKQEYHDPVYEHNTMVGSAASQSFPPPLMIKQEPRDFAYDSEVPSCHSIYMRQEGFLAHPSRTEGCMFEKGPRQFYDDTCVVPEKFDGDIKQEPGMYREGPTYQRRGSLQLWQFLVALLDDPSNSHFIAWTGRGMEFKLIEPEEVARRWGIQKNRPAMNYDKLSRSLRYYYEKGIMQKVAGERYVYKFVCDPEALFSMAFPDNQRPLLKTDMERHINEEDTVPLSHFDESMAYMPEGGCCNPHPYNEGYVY
# HSF1, sequence (Q00613 whole entry): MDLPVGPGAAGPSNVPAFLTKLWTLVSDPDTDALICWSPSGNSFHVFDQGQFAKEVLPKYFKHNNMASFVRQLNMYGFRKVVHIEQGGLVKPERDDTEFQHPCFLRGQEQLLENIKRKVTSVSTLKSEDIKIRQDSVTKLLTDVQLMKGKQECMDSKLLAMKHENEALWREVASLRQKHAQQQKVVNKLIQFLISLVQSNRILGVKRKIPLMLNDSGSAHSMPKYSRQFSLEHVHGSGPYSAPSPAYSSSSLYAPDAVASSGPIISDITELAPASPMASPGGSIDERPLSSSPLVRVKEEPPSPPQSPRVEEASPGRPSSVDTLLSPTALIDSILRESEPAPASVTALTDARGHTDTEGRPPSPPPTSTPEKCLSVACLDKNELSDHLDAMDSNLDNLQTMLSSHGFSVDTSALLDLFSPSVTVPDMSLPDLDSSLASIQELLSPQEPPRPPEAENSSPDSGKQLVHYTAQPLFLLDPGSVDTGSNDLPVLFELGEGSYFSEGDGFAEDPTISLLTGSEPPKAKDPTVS
# ELF4, sequence (Q99607 whole entry): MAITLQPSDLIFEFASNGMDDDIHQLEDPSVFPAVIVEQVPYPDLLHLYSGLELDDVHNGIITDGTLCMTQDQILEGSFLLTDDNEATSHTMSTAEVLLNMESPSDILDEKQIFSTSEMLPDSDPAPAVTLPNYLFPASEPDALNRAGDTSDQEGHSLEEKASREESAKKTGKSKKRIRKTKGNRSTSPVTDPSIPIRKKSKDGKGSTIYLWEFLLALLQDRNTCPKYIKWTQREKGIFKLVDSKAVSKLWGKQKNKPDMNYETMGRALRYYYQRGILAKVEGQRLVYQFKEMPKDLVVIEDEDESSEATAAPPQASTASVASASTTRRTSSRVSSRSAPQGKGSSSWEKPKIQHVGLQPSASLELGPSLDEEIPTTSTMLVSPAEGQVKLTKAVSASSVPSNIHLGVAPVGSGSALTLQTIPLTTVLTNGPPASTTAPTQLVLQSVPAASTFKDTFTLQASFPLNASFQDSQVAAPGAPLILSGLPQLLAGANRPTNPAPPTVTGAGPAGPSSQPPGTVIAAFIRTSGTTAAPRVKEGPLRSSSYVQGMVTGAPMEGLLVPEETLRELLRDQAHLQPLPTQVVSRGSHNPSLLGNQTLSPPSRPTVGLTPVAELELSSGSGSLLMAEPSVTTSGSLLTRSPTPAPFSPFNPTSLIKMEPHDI
# ETV5, sequence (P41161 whole entry): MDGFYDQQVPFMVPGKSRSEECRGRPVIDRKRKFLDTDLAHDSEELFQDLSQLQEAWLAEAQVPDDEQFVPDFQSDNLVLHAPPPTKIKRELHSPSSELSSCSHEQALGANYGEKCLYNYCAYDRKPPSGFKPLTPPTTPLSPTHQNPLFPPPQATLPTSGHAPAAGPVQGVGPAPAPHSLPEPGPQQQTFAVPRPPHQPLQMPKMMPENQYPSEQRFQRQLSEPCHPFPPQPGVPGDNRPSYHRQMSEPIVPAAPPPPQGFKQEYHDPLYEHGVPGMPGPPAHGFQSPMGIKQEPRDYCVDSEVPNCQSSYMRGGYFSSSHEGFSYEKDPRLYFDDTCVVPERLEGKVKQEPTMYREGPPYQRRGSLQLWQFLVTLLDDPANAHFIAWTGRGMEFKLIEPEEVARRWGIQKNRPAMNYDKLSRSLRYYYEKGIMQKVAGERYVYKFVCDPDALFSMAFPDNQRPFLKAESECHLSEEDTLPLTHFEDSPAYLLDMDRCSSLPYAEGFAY
# ELF1, sequence (P32519 whole entry): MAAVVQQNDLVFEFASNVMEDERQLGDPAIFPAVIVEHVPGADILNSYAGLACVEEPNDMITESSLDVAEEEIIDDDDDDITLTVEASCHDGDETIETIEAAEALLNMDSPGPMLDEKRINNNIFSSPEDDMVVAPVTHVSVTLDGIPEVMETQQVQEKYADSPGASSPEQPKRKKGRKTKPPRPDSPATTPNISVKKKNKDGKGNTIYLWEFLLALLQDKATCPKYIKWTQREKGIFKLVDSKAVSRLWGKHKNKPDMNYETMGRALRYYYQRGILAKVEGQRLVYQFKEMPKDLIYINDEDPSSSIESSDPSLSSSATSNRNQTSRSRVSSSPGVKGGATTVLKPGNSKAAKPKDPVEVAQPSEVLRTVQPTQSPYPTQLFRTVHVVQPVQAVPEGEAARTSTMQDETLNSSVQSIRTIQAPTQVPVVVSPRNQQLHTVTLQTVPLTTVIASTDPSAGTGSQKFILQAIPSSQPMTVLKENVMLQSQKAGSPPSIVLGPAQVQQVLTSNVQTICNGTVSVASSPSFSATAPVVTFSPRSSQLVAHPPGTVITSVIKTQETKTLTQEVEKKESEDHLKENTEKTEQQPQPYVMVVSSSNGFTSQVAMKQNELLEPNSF
# SPIB, sequence (Q01892 whole entry): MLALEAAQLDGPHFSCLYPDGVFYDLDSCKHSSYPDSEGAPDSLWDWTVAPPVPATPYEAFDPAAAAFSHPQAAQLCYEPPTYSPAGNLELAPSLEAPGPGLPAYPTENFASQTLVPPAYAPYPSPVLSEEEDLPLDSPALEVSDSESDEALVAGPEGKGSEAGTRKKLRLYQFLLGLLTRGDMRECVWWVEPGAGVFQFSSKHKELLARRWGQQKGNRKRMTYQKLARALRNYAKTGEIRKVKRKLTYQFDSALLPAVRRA
# CRX, sequence (O43186 whole entry): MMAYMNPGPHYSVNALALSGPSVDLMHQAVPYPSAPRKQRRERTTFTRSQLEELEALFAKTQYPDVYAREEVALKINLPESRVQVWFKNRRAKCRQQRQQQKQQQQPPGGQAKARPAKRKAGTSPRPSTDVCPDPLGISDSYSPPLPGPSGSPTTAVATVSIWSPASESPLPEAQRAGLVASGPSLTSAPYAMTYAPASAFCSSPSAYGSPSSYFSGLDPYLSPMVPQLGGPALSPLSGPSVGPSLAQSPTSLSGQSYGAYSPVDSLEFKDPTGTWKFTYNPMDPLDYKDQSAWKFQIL
sequence,measurement,setting,value
CCTAAC,binding signal,[1],"1.56 fold enrichment (6-mer frequency, TF over GST control)"
same,binding signal,[2],"1.43 fold enrichment (6-mer frequency, TF over GST control)"
same,binding signal,[3],"1.37 fold enrichment (6-mer frequency, TF over GST control)"
same,binding signal,[4],"1.42 fold enrichment (6-mer frequency, TF over GST control)"
same,binding signal,[5],"1.44 fold enrichment (6-mer frequency, TF over GST control)"
same,binding signal,[6],"1.31 fold enrichment (6-mer frequency, TF over GST control)"
same,binding signal,[7],"1.48 fold enrichment (6-mer frequency, TF over GST control)"
same,binding signal,[8],"1.4 fold enrichment (6-mer frequency, TF over GST control)"
same,binding signal,[9],"1.42 fold enrichment (6-mer frequency, TF over GST control)"
same,binding signal,[10],"1.38 fold enrichment (6-mer frequency, TF over GST control)"
same,binding signal,[11],"1.42 fold enrichment (6-mer frequency, TF over GST control)"
same,binding signal,[12],"1.19 fold enrichment (6-mer frequency, TF over GST control)"
same,binding signal,[13],"1.49 fold enrichment (6-mer frequency, TF over GST control)"
same,binding signal,[14],"1.53 fold enrichment (6-mer frequency, TF over GST control)"
same,binding signal,[15],"1.36 fold enrichment (6-mer frequency, TF over GST control)"
same,binding signal,[16],"1.41 fold enrichment (6-mer frequency, TF over GST control)"
same,binding signal,[17],"1.51 fold enrichment (6-mer frequency, TF over GST control)"
same,binding signal,[18],"1.25 fold enrichment (6-mer frequency, TF over GST control)"
same,binding signal,[19],"1.35 fold enrichment (6-mer frequency, TF over GST control)"
